LEDGF integ inh: blocks HIV-1 LEDGF/p75-dependent DNA integration; inhibition, % at 3.7 µM; hit rate 0.64% among 370,000; TR-FRET IN-LEDGF/p75 DNA integration, Eu/Cy5;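 active = inhibition above the screen-wide mean plus 3 SD, cut at about 13% in these data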;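 also: signal is the Cy5 over europium emission ratio at 671 and 618 nm; 0% = plate median of compound wells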
UHRF1 MBD2 ctr: blocks human UHRF1 binding to methylated DNA. Q96T88. UHRF1 binding to methylated oligo, TR-FRET. inhibition, % at 4.4 µM. hit rate 0.75% among 370,000. AID 687016; in the data active = inhibition above about 21%;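 also: UHRF1 SRA domain binding a hemimethylated CpG hairpin DNA probe; 0% = median of test compound wells and 100% = reference inhibitor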
PRMT1 FP inh: inhibitors of human PRMT1 | Q99873 | recombinant PRMT1, activity-based probe fluorescence polarization | inhibition, % at 2.79 µM | hit rate 1.3% among 370,000;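 active = inhibition above about 21% made by adding two undisclosed values, limit read from the data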
MBD2 inh: blocks human MBD2 binding to methylated DNA. TR-FRET, MBD2 binding to methylated oligonucleotide. AID 686964. inhibition, % at 4.4 µM. hit rate 0.31% among 370,000; in the data active = inhibition above about 13%
Target sequence (Q9UBB5 whole entry, looked up): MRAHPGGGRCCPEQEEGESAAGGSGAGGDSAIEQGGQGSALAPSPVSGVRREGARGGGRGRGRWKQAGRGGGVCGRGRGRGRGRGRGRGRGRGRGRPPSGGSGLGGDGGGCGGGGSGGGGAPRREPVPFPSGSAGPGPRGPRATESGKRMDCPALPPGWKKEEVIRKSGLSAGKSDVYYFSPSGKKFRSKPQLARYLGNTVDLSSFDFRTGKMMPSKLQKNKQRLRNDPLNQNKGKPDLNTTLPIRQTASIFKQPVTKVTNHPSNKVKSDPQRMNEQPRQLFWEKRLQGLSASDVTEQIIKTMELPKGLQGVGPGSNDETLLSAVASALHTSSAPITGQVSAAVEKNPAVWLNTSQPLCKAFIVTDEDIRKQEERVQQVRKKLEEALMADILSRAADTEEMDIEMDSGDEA
Numbers without * were called inactive; ! = not confirmed by another sample. An excerpt weighted towards active compounds, which were near 2.5% of everything screened.

SMILES	LEDGF integ inh	UHRF1 MBD2 ctr	PRMT1 FP inh	MBD2 inh
N#CCN1C(=O)NC2(CCCc3sccc32)C1=O (stereo not given)	0.0	94.2*	0.3	3.0
Nc1ccc2c(c1)C1(CCC2)NC(=O)NC1=O (stereo not given)	1.1	21.3*	-5.0	9.1
Cc1ccc(Cc2c(-c3ccc(Cl)cc3)nc3ccc(Br)cn23)cc1	5.9	21.5*	0.1	8.2
CC(C)Cn1cc(-c2cccc3nccn23)cn1	1.6	-1.9	-0.7	-6.7
Cn1cc(C(=O)Nc2ccc(F)c(Cl)c2)cn1	0.4	-5.1	-2.1	3.3
Cc1cccc2sc(N(CCCN(C)C)C(=O)c3ccc(C(=O)c4ccccc4)cc3)nc12	-1.0	34.0*!	0.8	3.7
COc1ccc(Cc2c(-c3ccco3)nc3c(C)cc(Br)cn23)c(C)c1	-1.6	-2.0	6.7	3.5
CCOC(=O)c1ccc(N2C(=O)CC(NC3CCN(C(=O)c4ccc(F)cc4)CC3)C2=O)cc1 (stereo not given)	-0.3	3.1	1.9	-0.2
COc1ccccc1NC1=C(NC(C)=O)C(=O)c2ccccc2C1=O	2.5	-23.4	24.6*	-17.7
Cc1c(N=C2C=CC(=O)c3ccccc32)c(=O)n(-c2ccccc2)n1C	5.8	-10.1	7.2	-16.9
Cc1cc(C)nc(SCc2ccc(F)cc2)n1	0.3	22.8*	-2.5	10.0
CC(C)CNC1CS(=O)(=O)CC1O (stereo not given)	1.1	21.9*	3.6	-0.8
COc1ccc(Nc2nnc(-c3ccc4c(c3)OCO4)o2)cc1	0.9	-0.9	23.7*	-5.3
CCOc1nc(Nc2ccc(OC)c(Cl)c2)nc(OCC)n1	-4.6	36.2*	-1.1	3.2
CCOc1cc(C(=O)NC)cc(Br)c1OCc1ccccc1	5.9	48.4*	2.0	-6.7
CCOC(=O)C1(CCOC)CCN(C2C3CC4CC(C3)CC2C4)CC1 (stereo not given)	7.1	5.9	-4.2	3.5
CSC1=N/C(=C\c2ccc(Br)o2)C(=O)S1	6.5	13.6	24.6*	1.5
CCCNC(=O)C1(C)CCCN(Cc2ccsc2)C1 (stereo not given)	5.3	9.5	-0.1	-5.2
Cc1cc(NC(=O)Cn2ccc([N+](=O)[O-])n2)no1	-1.6	23.4*	-1.2	0.0
CCOc1ccccc1CNC(=O)c1ccc2c(c1)N(CC)CCS2	4.8	-1.9	22.7*	-0.2
COc1ccc(CSc2nc3ccccc3[nH]2)cc1	-0.5	0.9	1.4	0.0
CC(C)CC(=O)Nc1nc2ccc(S(C)(=O)=O)cc2s1	-5.9	6.6	22.8*	5.7
Cc1ccc(S(=O)(=O)N2C[C@]3(O)C[C@@H]4C(=O)N(c5ccccc5)C(=O)[C@@H]4C[C@]3(OC(=O)NCC3CCCCC3)C2)cc1	1.7	-0.9	-2.5	-6.3
O=S1(=O)CC(O)C(NCc2cccnc2)C1 (stereo not given)	-1.8	-2.1	-1.2	-1.2
CCCc1nnc(NC(=O)CCC(=O)NC2CCCC2)s1	-0.1	22.6*	0.5	4.1
SMILES	LEDGF integ inh	UHRF1 MBD2 ctr	PRMT1 FP inh	MBD2 inh
Fc1ccc(C[n+]2csc3ccccc32)cc1	-1.9	-3.1	73.9*	-2.9
Cc1cccc(Nc2n[nH]c(=S)s2)c1C	-1.1	-0.7	24.4*	-3.0
Cn1nc(-c2ccccc2)cc1NC(=O)Nc1ccccc1F	2.8	68.4*	-0.3	-2.4
CCOC(=O)C1=CCC(c2ccc(CC)cc2)N(S(=O)(=O)c2ccc(C)cc2)C1 (stereo not given)	-3.1	1.4	0.8	-0.6
CCCCn1c(=O)[nH]c(=O)c2c1nc(-c1ccccn1)n2CC	-5.2	-0.7	4.6	1.9
CCOC(=O)c1c(N2C(=O)CC(Sc3ccccc3C(=O)O)C2=O)sc(C)c1C (stereo not given)	-2.7	-1.4	49.2*	2.9
CC(=O)c1ccc(N(CC(=O)NC2CCCC2)C(=O)CCC(=O)Nc2cc(C)on2)cc1	-4.7	3.9	8.9	7.6
CC(=O)Cc1cc(=O)c2c(C)cc(O)c(C3OC(CO)C(O)C(O)C3O)c2o1 (stereo not given)	-2.2	-1.8	-0.3	-1.8
COc1ccc(C(=O)N2CCc3ccc(NC(=O)c4ccccn4)cc3C2)cc1F	1.3	-0.1	-5.3	-5.2
C=CCn1c(C)cc(C(=O)CSc2ccc(NC(C)=O)cc2)c1C	-1.2	-1.3	1.4	1.2
Fc1ccccc1C1CC(c2ccco2)=Nc2ccccc2S1 (stereo not given)	7.7	-3.1	70.7*	-5.4
C[C@@H]1CN([C@@H](C)CO)C(=O)CCCn2nncc2CO[C@H]1CN(C)C(=O)c1ccccc1	-2.3	-0.4	-0.1	0.0
CCC[C@H]1[C@@H](NC(=O)C2CCCCC2)CC[C@@]23CCCN2C(=O)CCC[C@@H]13	7.4	2.5	2.2	-3.8
CCO/C=C/C(=O)N(C)CCC#N	-2.5	100.1*	1.6	-2.4
COc1ccc(C(=O)Cn2nnc(-c3ccccc3-n3cnnn3)n2)cc1	0.0	34.3*	0.4	-0.3

Bioassay records as filed in PubChem BioAssay.
